# INS promoter inh – TRM-6 insulin promoter activity inhibition; TRM-6 cells (human fetal islet line), insulin promoter-eGFP reporter, imaging; reporter expression induced with tamoxifen; inhibition, % at 2 µM; hit rate 0.9% among 130,000; AID 1273;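 active = inhibition above the mean plus 3 SD, with well images judged a real hit on visual review, cut at about 60% in these data, passing the limit was not always enough; inconclusive = inhibition over the cutoff but images rejected on review; inactive = inhibition not above the cutoff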
# eIF4E-4G inh – blocks eIF4E binding to eIF4G. P63073+Q04637. TR-FRET eIF4E-eIF4GI(517-606) binding, 2 h. inhibition, % at 21.7 µM. hit rate 0.37% among 220,000. AID 782;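 active = inhibition above about 30%, limit read from the data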;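 also: 0% = full FRET control wells and 100% = background wells lacking eIF4GI fragment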
# Target sequence (P63073 whole entry, looked up, the tested form may be a part): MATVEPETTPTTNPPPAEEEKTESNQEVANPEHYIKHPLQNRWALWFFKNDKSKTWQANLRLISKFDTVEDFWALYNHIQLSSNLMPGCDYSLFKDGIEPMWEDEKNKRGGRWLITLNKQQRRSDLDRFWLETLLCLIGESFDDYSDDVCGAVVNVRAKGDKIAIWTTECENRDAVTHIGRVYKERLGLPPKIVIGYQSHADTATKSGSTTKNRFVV
# Target sequence (Q04637 whole entry, looked up, the tested form may be a part): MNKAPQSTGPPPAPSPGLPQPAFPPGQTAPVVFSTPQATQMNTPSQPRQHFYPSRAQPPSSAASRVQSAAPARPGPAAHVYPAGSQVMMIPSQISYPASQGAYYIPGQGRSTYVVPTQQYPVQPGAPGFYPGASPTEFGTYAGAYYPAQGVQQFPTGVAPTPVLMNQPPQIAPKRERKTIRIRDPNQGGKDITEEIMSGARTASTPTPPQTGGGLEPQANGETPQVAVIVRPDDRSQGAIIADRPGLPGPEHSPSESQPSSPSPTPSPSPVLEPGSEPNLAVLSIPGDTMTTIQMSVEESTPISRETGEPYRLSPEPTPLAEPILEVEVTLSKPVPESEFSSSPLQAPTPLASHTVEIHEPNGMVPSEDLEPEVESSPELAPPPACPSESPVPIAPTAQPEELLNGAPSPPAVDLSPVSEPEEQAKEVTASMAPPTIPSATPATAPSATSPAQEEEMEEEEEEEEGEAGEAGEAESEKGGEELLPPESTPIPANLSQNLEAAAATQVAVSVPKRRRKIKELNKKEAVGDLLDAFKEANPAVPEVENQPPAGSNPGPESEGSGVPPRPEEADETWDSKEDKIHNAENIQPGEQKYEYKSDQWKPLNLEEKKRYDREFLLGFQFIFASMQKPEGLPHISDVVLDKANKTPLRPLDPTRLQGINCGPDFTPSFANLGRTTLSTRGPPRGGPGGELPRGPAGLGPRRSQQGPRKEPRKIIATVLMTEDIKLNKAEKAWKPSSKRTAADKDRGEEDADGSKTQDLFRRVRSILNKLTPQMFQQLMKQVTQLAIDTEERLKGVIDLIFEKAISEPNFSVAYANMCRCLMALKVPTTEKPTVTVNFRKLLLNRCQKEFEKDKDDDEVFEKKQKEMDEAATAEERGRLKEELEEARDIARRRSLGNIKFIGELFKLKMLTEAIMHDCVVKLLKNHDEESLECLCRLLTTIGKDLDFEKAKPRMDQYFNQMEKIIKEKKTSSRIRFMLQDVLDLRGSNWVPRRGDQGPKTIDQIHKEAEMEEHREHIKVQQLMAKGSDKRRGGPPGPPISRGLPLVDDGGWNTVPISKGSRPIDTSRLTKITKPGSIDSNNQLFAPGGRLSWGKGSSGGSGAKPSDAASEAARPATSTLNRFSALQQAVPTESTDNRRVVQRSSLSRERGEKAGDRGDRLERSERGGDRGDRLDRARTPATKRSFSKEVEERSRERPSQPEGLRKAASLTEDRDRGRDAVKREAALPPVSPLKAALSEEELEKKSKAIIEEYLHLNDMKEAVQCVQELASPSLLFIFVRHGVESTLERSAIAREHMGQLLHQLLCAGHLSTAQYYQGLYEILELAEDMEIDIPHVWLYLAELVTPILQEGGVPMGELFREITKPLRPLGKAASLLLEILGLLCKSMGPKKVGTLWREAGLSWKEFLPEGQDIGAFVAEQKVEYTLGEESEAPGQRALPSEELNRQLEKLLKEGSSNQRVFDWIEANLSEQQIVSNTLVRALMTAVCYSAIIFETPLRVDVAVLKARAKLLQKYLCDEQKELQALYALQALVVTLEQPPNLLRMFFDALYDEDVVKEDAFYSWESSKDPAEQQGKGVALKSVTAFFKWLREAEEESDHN
# Insulin prom up – MIN6 insulin promoter up-regulation. hit rate 0.3% among 190,000. z-score at 5 µM. MIN6 insulin promoter-GFP reporter, high-content imaging; active compounds read high;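 active = z-score above 3 at 5 µM with at least 500 cells counted in the well; inconclusive = wells under 500 cells, flagged as cytotoxic or low count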
# PERK inhibitor – human PERK inhibition, primary cell-based screen | CHO PERK-DD fusion, SEAP luminescence translation reporter | inhibition, % at 5.6 µM | hit rate 0.17% among 220,000;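 active = inhibition above the mean inhibition of all tested compounds plus 3 SD, set separately per screening campaign, cut at about 2.9% in these data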;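 also: PERK kinase domain activated by AP20187 dimerizer at 100 nM; 0% = DMSO with dimerizer and 100% = rapamycin at 8.4 µM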
# Autophagy mod – alters autophagy in cells. MEF GFP-LC3 puncta imaging; test concentration mostly 10 µM. calls only at 10 µM (by protocol). hit rate 0.98% among 190,000. AID 463193;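 active = percentage of spot-positive cells more than 3 SD above its plate mean, without a fluorescence outlier flag or 80% toxicity; inconclusive = no clear call, values can overlap the other calls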;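 also: spot-positive cell cutoff set from DMSO-treated cells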
# The depositor's hits bear a star; i = inactive; ? = inconclusive; nt = no result shown; + = active, no number; ! = not confirmed by another sample; [ ] = another dose, or the depositor's remark. This is a sample that favours compounds with a hit; in the whole collection about 2% have one here.
SMILES,INS promoter inh,eIF4E-4G inh,Insulin prom up,PERK inhibitor,Autophagy mod
O=C(Cc1cccs1)Nc1ccc(S(=O)(=O)N2CCCC2)cc1,-20,33*,0.33,0,i
CCc1ccc2nc3sc(C(=O)N4CCc5ccccc54)c(N)c3cc2c1,nt,-1,4.9*,0,+
CCOC(=O)N1CCN(C(=O)CN(c2ccc3c(c2)OCO3)S(C)(=O)=O)CC1,79*,-1,0.32,-1,i
Cc1ccc(C)c(OCC(=O)N2CCOCC2)c1,89*,3,0.47,1,i
COc1ccc(N2C(=O)CC(N3CCN(S(=O)(=O)c4cc(C)ccc4C)CC3)C2=O)cc1 (centres undefined),20,-4,0.31,0,i
CC(=O)c1ccc(NC(=O)CSc2ccsc2[N+](=O)[O-])cc1,-45,32*,0,0,i
O=C1CC(N2CCN(Cc3ccc4c(c3)OCO4)CC2)C(=O)N1c1cccc2ccccc12 (centres undefined),nt,0,nt,1,i
CS(=O)(=O)Nc1ccccc1C(=O)c1ccccc1,8,-6,0.12,0,i
COc1ccc(CC(=O)Nc2ccc(-c3noc(-c4ccc(Cl)cc4)n3)cc2)cc1,-9,0,0.29,1,i
Cc1cc(-c2ccc(Cl)cc2Cl)c(C#N)c(=O)[nH]1,nt,-2,nt,1,nt
CCOc1ccccc1/C=N/OCC(=O)NCc1ccc(F)cc1,nt,2,-0.37,1,i
O=C1S/C(=C\c2ccc(O)c([N+](=O)[O-])c2)C(=O)N1c1ccccc1Cl,nt,-2,-0.49,1,i
O=[N+]([O-])CC(=Nc1ccc(Cl)cc1)N/N=C\c1oc(O)c2ccccc12,33,0,nt,0,i
CCCCNc1c([N+](=O)[O-])cc(C)cc1[N+](=O)[O-],-54,7,nt,0,i
Cc1nn(C2CCS(=O)(=O)C2)c(Cl)c1/C=C/C(=O)OCC(=O)Nc1ccccc1OC(F)F (centres undefined),66*,-4,nt,0,i
CNC(=O)COc1ccc(S(=O)(=O)Nc2ccc(OC)cc2)cc1,nt,4,0.04,3.6*,i
CCOC(=O)c1ccc(NC(=O)Cn2ncc(Cl)c(Cl)c2=O)cc1,-170,4,?,-1,+
CC1CCN(S(=O)(=O)c2ccc3c(c2)C(=NO)c2cc(S(=O)(=O)N4CCC(C)CC4)ccc2-3)CC1,-5,11,?,1,+
COc1ccc(CC(=O)NNC(=O)CSc2nnc(C)n2-c2ccccc2)cc1,23,5,0,1,i
N#CC1=C(N)Oc2cc(N)ccc2C1c1ccc(F)cc1 (centres undefined),4,-8,1.4,0,i
CC[C@@H]1CC=C[C@H]2[C@H]1C(=O)N(Cc1ccccc1)[C@H]2c1ccc(OC)c(Cl)c1,nt,0,nt,nt,nt
Cc1cccc(S(=O)(=O)Nc2ccc(C)c3c2OC(C)(C)C3)c1,-4,2,-0.82,-1,+
Cc1ccc(-n2c(=O)[nH]c3c(C(N)=O)nc(CC(C)C)nc32)cc1,93*,-1,0.12,-1,i
O=c1c2ccccc2nc2c3ccccc3c(NCCN3CCOCC3)nn12,-9,1,nt,-1,+
COC(=O)C1=C(Nc2ccc(C)cc2)C=C(C)C(C(=O)OC)C1c1cccc(OC)c1 (centres undefined),-11,-4,nt,-1,i
SMILES,INS promoter inh,eIF4E-4G inh,Insulin prom up,PERK inhibitor,Autophagy mod
COc1cccc(-c2nn(C)c3sc(C(=O)NCc4ccc(C)o4)cc23)c1,62*,-16,-0.47,-1,i
Cc1ccc(C)c(NC(=S)Nc2ccc(S(=O)(=O)Nc3ncccn3)cc2)c1,0,-3,nt,1,+
c1ccc(-c2noc(CN3CCN(c4cnccn4)CC3)n2)cc1,nt,-3,0.19,0,i
CCCCNC(=O)C1CCN(S(=O)(=O)N2CCCCCC2)CC1,-11,2,0.16,0,i
O=C1CC(N2CCN(Cc3ccccc3)CC2)C(=O)N1c1ccccc1 (centres undefined),nt,6,-0.8,2,i
COc1ccc(OC)c2c1sc(=NC(=O)c1cccc(N3C(=O)CCC3=O)c1)n2C,nt,-3,-0.25,0,+
CCNC(=O)CN(C1CCCCC1)S(C)(=O)=O,0,0,-0.04,1,i
CC(C)(C)OC(=O)N1CCC(c2cc(=O)n3[nH]cc(C(=O)Nc4ccc(F)c(Cl)c4)c3n2)CC1,nt,16,-0.42,1,nt
CC(=O)Cc1nsc(NC(=O)c2cn(-c3ccccc3)nc2-c2ccc(Br)cc2)n1,-36,2,-0.37,1,i
COc1ccc(C(=O)OCC(=O)Nc2ccc([N+](=O)[O-])cc2OC)c(O)c1,nt,-5,-0.07,0,+
CC(C)(C)SCCNC(=O)CN(c1ccc(F)cc1)S(=O)(=O)c1ccccc1,nt,7,-0.34,-1,i
Clc1ccccc1/C=N/NC1=Nc2cccc3cccc1c23,-38,4,0.79,0,+
COc1ccc(Nc2nnc(Cc3ccc(Cl)cc3)c(=O)[nH]2)c(OC)c1,nt,11,0.27,1,i
O=C(c1ccccc1)N(Nc1ccccc1)c1ccccc1,29,99*,0.06,1,i
COc1ccc(/C=C/C2=NN(C)C(=O)CC2)cc1,85*,5,0.05,1,i
C=CCN1C=CC=C/C1=C1\SC(=S)N(C)C1=O,7,9,-0.83,0,i
CCn1c(SCC(=O)Nc2ccccc2OC)nc2ccccc2c1=O,57,69*[fluorescence artefact?],-0.16,-1,i
COc1ccc(Br)c(C(=O)NC2CCCC2)c1,-64,5,0.65,2,i
CC(=O)c1c(C)nc2ccccc2c1N,88*,-2,-0.45,0,i
Cc1ccc(C(=O)O/N=C(\N)c2nonc2N)cc1,nt,1,-0.05,0,i
CCOc1ccc(C2CC(c3c(O)c4ccccc4oc3=O)=NN2c2ccccc2)cc1OC (centres undefined),-338,12,nt,2,+
Cc1cccc(-c2nnc(SCC(=O)C(C)(C)C)n2C)c1,nt,-2,-0.11,-2,nt
COCCCN(CCC#N)C(=O)c1c(-c2c(Cl)cccc2Cl)noc1C,nt,-4,0.67,0,nt
CC(C)Sc1nc(-c2ccccc2)cc(=O)[nH]1,-41,6,-0.11,0,i
Cc1ccc(OCC(=O)N2CCCCCC2)c(C)c1,-44,1,-0.29,1,i
SMILES,INS promoter inh,eIF4E-4G inh,Insulin prom up,PERK inhibitor,Autophagy mod
O=C(CSc1ncnc2sc3c(c12)CCCC3)c1ccco1,39,-1,-0.83,0,i
Cc1ccc(-n2ncc(Br)c(Br)c2=O)cc1,-400,-4,-5,0,+
COc1ccc(CN2CCC(CO)(CCOc3ccccc3)CC2)c(OC)c1C,nt,4,-0.22,-1,i
COc1ccccc1-n1c(SCC(=O)Nc2ccc(F)cc2)nc2c(c1=O)SCC2,30,-1,0.38,-2,i
CN(C)c1nc(NC(C)(C)C)nc(SCC(=O)Nc2ccccc2)n1,80*,-3,-0.07,1,i
CC(C)CNC(=O)CSc1nnc(-c2cccc(S(=O)(=O)N3CCCCC3)c2)o1,3,13,4.8*,0,i
O=C(NC1CCCCC1)Nn1c(-c2ccccc2)nc2ccccc2c1=O,nt,-6,0.46,-1,i
O=C(NC1=NCCS1)C1Cc2ccccc2CN1C(=O)c1ccccc1 (centres undefined),0,-1,3.1*,-2,i
